This passage reports max dye-equivalent concentration results from PubChem BioAssay AID589 (National Center for Advancing Translational Sciences (NCATS), 2007).

Molecules are shown by their SMILES. The whole screen tested about 59,000 compounds, of which about 6,200 (11%) were called active. About 9% were inconclusive and are not listed. Cut-off read from the data, not from the text of the source: active = max dye-equivalent concentration above about 10 nM; inconclusive = mostly about 1.1 nM to 9.6 nM; inactive = weaker than that. The list comes from a sample in which actives are over-represented; it also holds similar structures and randomly drawn compounds.

The assay is described as follows: qHTS Assay for Spectroscopic Profiling in 4-MU Spectral Region. Particulars: compound autofluorescence, 340/450 nm, 4-MU equivalents; hits give high values. The procedure, abridged: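 Intrinsic fluorescence at 340/450 nm (ex/em) was read after 15 min at room temperature in pH 8.0, 100 mM Tris. Each compound concentration expressed as 4-MU-equivalent concentration from a six-point 4-MU standard series on each plate.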
A general note: In qHTS, concentration-response curves come from the screen itself.
For the molecule `COc1ccc(OCC(=O)OCCN(C)C)cc1`, the max dye-equivalent concentration entry was “inactive”. The result for `COc1ccccc1N1CCN(C(=O)CSc2nnc(-c3ccoc3C)o2)CC1` reads “inactive”; that for `C=CCn1c(CC(=O)Nc2cccc(OC)c2)nnc1SCC(=O)NC1CCCCC1`, “inactive”; that for `COC(=O)c1ccc(N(CC(=O)NC2CCCC2)C(=O)CNC(=O)c2ccco2)cc1`, “inactive”. Then `CCC(=O)N(Cc1cc2cc(OC)ccc2[nH]c1=O)c1ccccc1C`, with 200 nM (active); and `CC(C)(CSc1nncn1/N=C/c1ccco1)NS(=O)(=O)c1ccc(Cl)cc1`, with “inactive”. Then `CSc1nnc(-c2ccncc2)n1CCCN1CCCC1=O`, with “inactive”; and `COc1ccccc1C(=O)NCCn1cc(SCC(=O)NCc2ccco2)c2ccccc21`, with “inactive”. With `CS(=O)(=O)N(CC(=O)N1CCN(Cc2ccc3c(c2)OCO3)CC1)c1ccc2c(c1)OCO2`, the max dye-equivalent concentration result was “inactive”. Then `CS(=O)(=O)c1ccc2nc(NC(=O)CN3CCCCCC3)sc2c1`, with “inactive”; and `CCn1c(SCC(=O)NCC2CCCO2)nc2cc(S(=O)(=O)N3CCCCC3)ccc21` (centres undefined), with “inactive”. The result for `O=C(CSc1nnc(-c2cnccn2)n1Cc1ccco1)c1ccc(Cl)c(Cl)c1` reads “inactive”. As to `O=C(CCC(=O)N1CCN(S(=O)(=O)c2ccccc2)CC1)NC1CCCc2ccccc21` (centres undefined), the max dye-equivalent concentration result is “inactive”. Then `Cc1nc(NCCN)c(C#N)c2c1COC(C)(C)C2`, with 13 nM (active). The result for `c1n[nH]c(NCc2ccc3c(c2)OCO3)n1` reads “inactive”.

With `O=c1oc2c(CN3CCCCC3)c(O)ccc2c2c1CCCCC2`, the max dye-equivalent concentration is 12000 nM (active). The result for `O=C(Cn1nnc(-c2ccc3c(c2)OCO3)n1)NCc1ccco1` reads “inactive”. For the molecule `CCOc1ccc2nc(NCCNS(=O)(=O)c3ccccc3)c(C#N)cc2c1`, the max dye-equivalent concentration is 110 nM (active). Regarding `COc1ccc(CCNC(=O)C2CCN(c3nn4c(=O)cc(C)nc4s3)CC2)cc1OC`, the max dye-equivalent concentration result is “inactive”. The result for `Cc1nc2cnc(N3CCN(C)CC3)nc2n(CCC#N)c1=O` reads “inactive”; that for `O=C(N1CCOCC1)N1CCOCC1`, “inactive”; that for `CCOC(=O)c1c(NC(=O)CSc2nnc(Cc3csc(N)n3)n2C)sc(C)c1C`, “inactive”. The result for `COc1cccc(NC(=O)c2ccccc2SC)c1` reads “inactive”; that for `COc1ccc(CCN2C(=O)c3[nH]nc(-c4ccccc4O)c3C2c2ccc(C)cc2)cc1OC` (centres undefined), 110 nM (active); that for `c1coc(-c2nc3nc4ccccc4n3nc2-c2ccco2)c1`, “inactive”. For `CCn1c(=N)c(S(=O)(=O)c2ccc(F)cc2)cc2c(=O)n3ccccc3nc21`, the max dye-equivalent concentration was 590 nM (active).

On to `Cc1c(C(=O)NCCN2CCOCC2)sc2nc(-c3ccc(F)cc3)cn12`, for which the max dye-equivalent concentration entry is “inactive”. For the molecule `CCCOC(=O)C1=C(C)NC2=C(C(=O)C(C(=O)OC)C(C)C2)C1c1ccc(N(C)C)cc1` (centres undefined), the max dye-equivalent concentration was 23 nM (active). Then `Cc1ccc(S(=O)(=O)C(C#N)c2nc3ccccc3nc2N2CCCC2)cc1C` (centres undefined), with 150 nM (active). Consider `COc1ccc(N2CCN(C(c3cc4ccc(C)cc4[nH]c3=O)c3nnnn3C3CCCC3)CC2)cc1` (centres undefined), for which the max dye-equivalent concentration entry was “inactive”. Then `Cc1ccc(C(=O)NCC(=O)O)cc1S(=O)(=O)N1CCCCC1`, with “inactive”. The result for `CC1(C)Cc2c(C#N)c(SCc3nc4ccccc4[nH]3)nc(N3CCOCC3)c2CO1` reads 28 nM (active). Then `CCCCn1c(SCC(=O)NCC2CCCO2)nc2ccc(N3CCOCC3)cc2c1=O` (centres undefined), with 62 nM (active); and `COC(=O)C1=C(C)OC(N)=C(C#N)C1c1cc(OC)ccc1OC` (centres undefined), with “inactive”; and `COc1cccc(Cn2c(=O)c(C)nc3cnc(Oc4ccccc4)nc32)c1`, with “inactive”. On to `Cc1cc(C(F)(F)F)n2ncc(-c3ccccc3)c2n1`, for which the max dye-equivalent concentration was 12 nM (active). `COC(=O)c1cc(Cl)c(NC(=O)c2ccco2)cc1OC`: the max dye-equivalent concentration entry was “inactive”. Then `Cc1ccc2c(c1)C(O)(CC(=O)c1cccnc1)C(=O)N2` (centres undefined), with “inactive”; and `O=C(Nc1cccc2c1CCCC2)C1CCN(C(=O)NC2CCCCC2)CC1`, with “inactive”.

With `CCOC(=O)N1CCN(C(=O)Cc2ccc(-n3c(=S)[nH]c4ccccc4c3=O)cc2)CC1`, the max dye-equivalent concentration entry was “inactive”.

For `COC(=O)c1nc(NC(=O)c2ccc(Cl)cc2)n[nH]1`, the max dye-equivalent concentration result is “inactive”.

On to `CCC(C)(C)n1nnnc1C(c1cccs1)N1CCN(Cc2ccccc2)CC1` (centres undefined), for which the max dye-equivalent concentration entry is “inactive”. Turning to `O=S(=O)(O)c1nc2ccccc2n1Cc1ccc(Cl)cc1`, the max dye-equivalent concentration entry was “inactive”. Then `O=C1NC(=O)[C@@](Cc2ccccc2)(c2cccnc2)N1`, with “inactive”. Then `COCCn1c(=O)c(-c2cccs2)nc2cnc(N3CCN(C)CC3)nc21`, with 14 nM (active). Regarding `CCCC(=O)N(CCc1ccccc1)Cc1nc2ccccc2c(=O)[nH]1`, the max dye-equivalent concentration result is “inactive”.

As for `CCN(CC)S(=O)(=O)c1cccc(C(=O)NCC(=O)OCC(=O)NCc2ccccc2)c1`, the max dye-equivalent concentration entry was “inactive”. The result for `CCOC(=O)c1cnc(-n2nc(C)cc2C)nc1-n1nc(C)cc1C` reads “inactive”; that for `COC(=O)c1ccc(NCC(=O)c2ccccc2)cc1`, “inactive”. The result for `O=C(C1CCC(C(=O)N2CCCC2)CC1)N1CCCC1` (centres undefined) reads “inactive”; that for `COc1ccccc1Nc1ncnc2c1oc1ccccc12`, 73 nM (active). Then `CCOC(=O)CSc1nnc(CNc2ccc(F)cc2)o1`, with “inactive”; and `CCOC(=O)c1[nH]c2ccccc2c1N=C(C)N(CC)CC`, with “inactive”.

As for `O=C(OCC(=O)N1CCCC1)c1ccco1`, the max dye-equivalent concentration result was “inactive”. Regarding `c1ccc(-n2ncc3c(N4CCCC4)ncnc32)cc1`, the max dye-equivalent concentration entry was “inactive”. The result for `COCCCNC(=O)c1ccc2c(c1)ncn2-c1ccccc1OC` reads “inactive”; that for `C=CCOc1ccc(C2/C(=C(\O)c3c(C)[nH]c(C(=O)OC)c3C)C(=O)C(=O)N2CCN(C)C)cc1` (centres undefined), “inactive”.

As to `Cc1nc(SCC(=O)Nc2cc(C)on2)c2c(C)c(C)sc2n1`, the max dye-equivalent concentration result was “inactive”.

`CCOC(=O)N1CCC(NC(=O)Cc2cn(C)c3ccccc23)CC1`: the max dye-equivalent concentration result is “inactive”. The result for `COc1ccc(-n2c(SCC(=O)NCc3cccs3)nnc2-c2ccoc2C)cc1` reads 23 nM (active). The result for `COc1ccc(NC(=O)c2c(SC)nsc2SC)cc1` reads “inactive”.

In the case of `COc1ccc2oc(=O)c(C(=O)N3CCCc4ccccc43)cc2c1`, the max dye-equivalent concentration entry was “inactive”. The result for `O=c1[nH]c(=O)n(Cc2ccco2)c2c1C(C(F)(F)F)(C(F)(F)F)N=C(c1ccco1)N2` reads 18 nM (active); that for `O=c1c(-c2ccc(F)cc2)nc2cncnc2n1-c1ccccc1`, “inactive”. Then `CCN(c1ccccc1)S(=O)(=O)c1cccc(C(=O)O)c1`, with “inactive”.

For the molecule `O=C(NCc1ccco1)c1nc2ncccn2n1`, the max dye-equivalent concentration entry was “inactive”. The result for `CC1CCCCN1CC(=O)NCc1ccc2c(c1)OCO2` (centres undefined) reads 51 nM (active); that for `CC1CCCN(C(=O)Cn2c(=O)oc3ccccc32)C1` (centres undefined), “inactive”; that for `Cc1ccc(-c2nc(COC(=O)c3c(C)noc3C)cs2)cc1`, “inactive”. The result for `FC(F)Oc1ccccc1C1CC(c2ccc(Br)s2)Nc2ncnn21` (centres undefined) reads “inactive”; that for `COc1ccc(-n2c(C)nc3c(cnn3-c3ccccc3)c2=O)cc1`, “inactive”. The result for `O=C(Nc1ccc(Oc2ccccc2)cc1)c1ccco1` reads “inactive”; that for `Cc1cc(C(=O)Nc2c(C)n(C)n(-c3ccccc3)c2=O)cs1`, “inactive”.

Consider `O=C(Nc1ccc(S(=O)(=O)N2CCCC2)cc1Cl)C1=COCCO1`, for which the max dye-equivalent concentration entry is “inactive”. As to `C[N+]1(CCN=C=NC2CCCCC2)CCOCC1`, the max dye-equivalent concentration entry was “inactive”. The result for `COc1ccc(S(=O)(=O)N2CCN(C(=O)c3cccs3)CC2)cc1OC` reads 3300 nM (active); that for `COC(C)(C)[C@]12CC(O)(C(C)C)ON1[C@H]1CCCCC1N2O` (some centres undefined), “inactive”; that for `CC(C)CCNC(=O)C1CCCN(S(=O)(=O)c2ccc(F)cc2)C1` (centres undefined), “inactive”.

For `CC1(C)Oc2ccc(C(=O)N3CCOCC3)cc2N(CC(=O)Nc2ccccc2)C1=O`, the max dye-equivalent concentration entry is “inactive”. Then `Fc1ccc(-c2ccc(-c3nn4c(-c5ccco5)nnc4s3)o2)cc1`, with 51 nM (active).

On to `Cc1cc(C)nc(N2C(=O)CC(Cc3ccccc3)C2=O)n1` (centres undefined), for which the max dye-equivalent concentration result is “inactive”.

`COc1cc(OC)c(C(=O)NC2CC(C)(C)NC(C)(C)C2)cc1OC`: the max dye-equivalent concentration result is “inactive”. For `COCCNc1cc(-c2c(C)noc2C)ncn1`, the max dye-equivalent concentration is 11 nM (active). The result for `CC(=NCC1CCCO1)c1c(O)[nH]c(=O)[nH]c1=O` (centres undefined) reads “inactive”; that for `C[C@]1(O)CC[C@H]2[C@H]3CC=C4N5CCN=C5CC[C@@]4(C)[C@H]3CC[C@@]21C`, “inactive”. Then `O=C(O)c1nn(-c2ccc(Cl)cc2)c2c1C(=O)c1ccccc1C2=O`, with “inactive”; and `N=C(CC(=O)Nc1ccccn1)c1ccccc1`, with “inactive”. The result for `CCOc1cc(CN2CCN(C(=O)CC(C)C)CC2)ccc1OC` reads “inactive”; that for `CCOc1cccc(NC(=O)CC#N)c1`, “inactive”; that for `O=C(NCCCNC(=O)NC1CCCCC1)NC1CCCCC1`, “inactive”.

As for `COc1ccc2[nH]c3ccc(OC)cc3c2c1`, the max dye-equivalent concentration was 200 nM (active). Then `O=C(c1ccco1)N1CCC[C@@]2(CCN(Cc3nccs3)C2)C1`, with “inactive”; and `COc1ccc(Cc2nnnn2CC(=O)O)cc1`, with “inactive”; and `O=C(NCCCN1CCN(c2ccccc2F)CC1)C1CCC(=O)N1C1CCCCC1` (centres undefined), with “inactive”.

Turning to `CC(=O)/C(=N\N=C(N)N)c1ccccc1`, the max dye-equivalent concentration result is “inactive”. For the molecule `N#Cc1c2c(c(N3CCN(CCO)CC3)n3c1nc1ccccc13)CCCC2`, the max dye-equivalent concentration is 26 nM (active).

For the molecule `COC(=O)c1ccc2c(c1)S(=O)(=O)NC(=NCCCN1CCOCC1)S2`, the max dye-equivalent concentration entry is “inactive”. The result for `COc1ccccc1-c1nc(NCc2cccs2)c2ccccc2n1` reads “inactive”; that for `COc1ccc(C(=O)Nc2ccc(S(=O)(=O)Nc3onc(C)c3C)cc2)cc1OC`, “inactive”.

For `COC(=O)c1ccccc1NC(=O)c1ccccc1NS(C)(=O)=O`, the max dye-equivalent concentration entry is “inactive”.

As for `C[C@H](NC(=O)OC(C)(C)C)c1nnc(SCC(N)=O)o1`, the max dye-equivalent concentration entry is “inactive”. `CN(C)C(=O)c1ccc(-c2cncnc2NC2CCNCC2)cc1`: the max dye-equivalent concentration entry is “inactive”.

`COCC(=O)N1CCC2(CCCN(c3ccccc3)C2)CC1`: the max dye-equivalent concentration entry is “inactive”. Then `CC(=O)N1CCC2(CCCN(Cc3ccccc3)C2)CC1`, with “inactive”.

With `C=CCSc1nc2ccccc2[nH]1`, the max dye-equivalent concentration result is “inactive”. Take `O=c1c2ccccc2oc2nc(C3CCCCC3)n(Cc3ccco3)c(=O)c12`: the max dye-equivalent concentration result is “inactive”.

Consider `CCCn1c(=O)c(-c2ccccc2)c(O)c2ccccc21`, for which the max dye-equivalent concentration entry is “inactive”.

`Cc1nnc(SCC(N)=O)n1CC1CCCO1` (centres undefined): the max dye-equivalent concentration result is “inactive”. The result for `CC1(C)Cc2c(sc3nc4n(c(=N)c23)CCCCC4)CO1` reads “inactive”.
